Results from PubChem BioAssay (NCATS).
Several values for one entry are separate records, joined by “and”; a condition that tells them apart may be missing. Equal entries are not always repeated. Records with an inconclusive call do not appear. Activity calls are given as the source filed them. Calls come from the whole dose curve; as a rule, active = well fitted activation curve with a large enough effect; inconclusive = small, poorly fitted or top-dose-only effect; inactive = no such curve, though single readings can be large or run the other way. Square brackets hold non-standard residues; d marks the D form. Peptide text beside a SMILES is read from it. ξ: configuration not given here. ξTyr(βOH) = NC(C(=O)O)C(O)c1ccc(O)cc1

molecular target: Cellular tumor antigen p53 (Homo sapiens) (UniProt P04637); experiment: Primary qHTS for small molecule compounds that upregulate eGFP-tagged delta133p53alpha (in N-terminal) cells. (AID 2060322); conditions: NCI-H358 eGFP-delta133p53alpha fluorescence, 24 h; activation: hits give high values; note: nearly all actives have a fitted effect of over 75% in size;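 for activation: series mostly up to about 56 µM; 0% = DMSO vehicle and 100% = reference activator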
Sequence (P04637 whole entry, looked up): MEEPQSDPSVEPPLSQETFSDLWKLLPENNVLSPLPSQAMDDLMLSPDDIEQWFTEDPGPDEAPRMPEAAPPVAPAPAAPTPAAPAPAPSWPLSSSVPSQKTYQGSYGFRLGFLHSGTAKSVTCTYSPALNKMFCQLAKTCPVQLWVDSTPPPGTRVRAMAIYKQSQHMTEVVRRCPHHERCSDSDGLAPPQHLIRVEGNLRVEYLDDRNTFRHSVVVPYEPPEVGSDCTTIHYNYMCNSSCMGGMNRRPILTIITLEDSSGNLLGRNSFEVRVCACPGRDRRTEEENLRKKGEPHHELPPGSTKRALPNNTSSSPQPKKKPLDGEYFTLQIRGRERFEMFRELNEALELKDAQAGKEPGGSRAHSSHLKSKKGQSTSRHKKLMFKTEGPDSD
Procedure, shortened: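 NCI-H358 cells pre-induced 24 h with 10 ng/ml doxycycline to express N-terminal eGFP-delta133p53alpha, then dosed 24 h at 37C without doxycycline; fixed, Hoechst-stained, GFP intensity by laser scanning cytometry, normalized to DMSO (0%) and 57.5 uM 5-azacytidine (100%).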
Potency is the fitted concentration of half-maximal effect.

Row | SMILES | activation | Potency
1 | OC[C@@]1(O)CO[C@H](OC[C@H]2O[C@@H](OC(CCCCc3ccc(O)cc3)CCc3ccc(O)cc3)[C@H](O[C@H]3OC[C@](O)(CO)[C@H]3O)[C@@H](O)[C@@H]2O)[C@@H]1O (some centres not stated) | -2.29% (inactive) | 
2 | Cc1ccccc1C(=O)Nc1ccc(C(=O)N2CCC[C@@H](O)c3cc(Cl)ccc32)c(C)c1 | 0% (inactive) | 
3 | CC1(C)CC2C3=CCC4C5(C)CCC(OC6OC(C(=O)O)C(O)C(O)C6OC6OC(CO)C(O)C(O)C6OC6OC(CO)C(O)C(O)C6O)C(C)(CO)C5CCC4(C)C3(C)CCC2(C)C(OC2OCC(O)C(OC3OC(CO)C(O)C(O)C3O)C2O)C1O (configuration not stated) | -18.3% (inactive) | 
4 | CC(=O)N1CCN(NC(=O)c2ccc(F)cc2)CC1 | -2.39% (inactive) | 
5 | CCCCC1CCC(c2nc(-c3ccncc3)no2)CC1 (configuration not stated) | -6.68% (inactive) | 
6 | COC(C(=O)N1Cc2[nH]nc(NC(=O)c3ccc(N4CCN(C)CC4)cc3)c2C1)c1ccccc1 (configuration not stated) |  | 23.9 µM (active)
7 | C=C1CC[C@@H]2[C@](C)(CO)[C@H](O)CC[C@@]2(C)[C@@H]1C/C=C1/C(=O)OC[C@@H]1O |  | 11.7 µM (active)
8 | CC(C)C1NC(=O)CNC(=O)C2CCCN2C(=O)C(Cc2c[nH]c3ccccc23)NC(=O)CNC(=O)C(C(O)c2ccc(O)cc2)NC(=O)CNC1=O (configuration not stated) (cyclo(G[ξTyr(βOH)]GWPGV); configuration not given here) | -9.92% (inactive) | 
9 | COc1cc(C/C(=C/NC(C)=O)N(CC(=O)Cc2ccccc2)C(C)=O)cc2c1OCO2 | -26% (inactive) | 
10 | CC(C)(O)/C=C/C(=O)[C@](C)(O)[C@H]1[C@H](O)C[C@@]2(C)[C@@H]3CC=C4[C@@H](C=C(O[C@@H]5O[C@H](CO)[C@@H](O)[C@H](O)[C@H]5O)C(=O)C4(C)C)[C@]3(C)C(=O)C[C@]12C | -13.7% (inactive) | 
11 | C[C@@H]1CC[C@@]23CC[C@]4(C)[C@@](C=CC5[C@@]6(C)CC[C@H](O)C(C)(C)C6CC[C@]54C)(OC2=O)C3[C@H]1C (some centres not stated) | 12.2% (inactive) | 
12 | CC(C)C1NC(=O)C2CCCN2C1=O (configuration not stated) | 8.93% (inactive) | 
13 | CCCCNc1ncc(C(=O)NCc2ccc(-n3ccnc3)cc2)c(NC2CCC(O)CC2)n1 (configuration not stated) |  | 21.3 µM (active)
14 | C[C@@H]1C(=O)O[C@H](C)[C@H]1CC(=O)[C@](C)(O)[C@H]1CC[C@@]2(O)C3=CC(=O)[C@@H]4C[C@@H](O)[C@@H](O)C[C@]4(C)C3CC[C@]12C (some centres not stated) | -6.11% (inactive) | 
15 | C=C(C(=O)O)[C@H]1C[C@]2(C)[C@@H](O)CC[C@]23O[C@H]1C[C@@H]3C | 18.8% (inactive) | 
16 | CC1(C)NC2N(C1=O)c1ccccc1C2(O)CC(C(=O)O)n1cnc2ccccc2c1=O (configuration not stated) | -9.16% (inactive) | 
17 | CC1OC(OC2C(CO)OC(OCC3OC(OC(=O)C45CCC(C)(C)CC4C4=CCC6C7(C)CCC(OC8OC(C(=O)O)C(O)C(OC9OC(CO)C(O)C(O)C9O)C8O)C(C)(C)C7CCC6(C)C4(C)CC5)C(O)C(O)C3O)C(O)C2O)C(O)C(O)C1O (configuration not stated) | 18.3% (inactive) | 
18 | COC(=O)c1cc(OC)c(O[C@@H]2O[C@@H](C)[C@H](O)[C@@H](O)[C@H]2O)c(OC)c1 | 1.53% (inactive) | 
19 | O=C1C[C@@]2(C(=O)N1)C(=O)N(Cc1ccc(Br)cc1F)C(=O)c1cccn12 | -11.7% (inactive) | 
20 | C=C1C(O[C@@H]2O[C@H](CO)[C@@H](O)[C@H](O)[C@@H]2O)CC2C(C)(C)C(O)CCC2(C)C1CC/C(C)=C\CO (some centres not stated) | 6.11% (inactive) | 
21 | C=C1CC2[C@@]3(C)C=CC(=O)C(C)(C)C3=C(O)C(=O)[C@@]2(C)C2(C(=O)OC)C(=O)C(C)OC(=O)[C@@]12C (some centres not stated) | -3.82% (inactive) | 
22 | COc1cc2c(cc1OC)[C@@H]1[C@H](O)[C@@H](OC)C=C3CCN(C2)[C@H]31 |  | 16.6 µM (active)
23 | CCOc1ccc(-n2c(C(C)N(Cc3cccnc3)C(=O)Cc3ccc(F)c(C(F)(F)F)c3)nc3ncccc3c2=O)cc1 (configuration not stated) |  | 19 µM (active)
24 | CC(C)(O)C1CC(=O)C2(C)C(CCC3(C)C(c4ccoc4)OC(=O)C4OC432)C12CCC(=O)OC2 (configuration not stated) | -3.57% (inactive) | 
25 | OC(CN1CCN(c2cccc(Cl)c2)CC1)C(c1ccccc1)c1ccccc1 (configuration not stated) | -15.1% (inactive) and 17% (inactive) | 
26 | NC(=O)NCCCC(NC(=O)Cc1ccccc1)C(=O)O (configuration not stated) | -1.79% (inactive) | 
27 | CCC(CC)C(=O)Nc1sc2c(c1C#N)CCC(C(C)(C)CC)C2 (configuration not stated) | -3.34% (inactive) | 
